# Laboratory results from PubChem BioAssay AID1159580 (chemical genetic matrix, 2015).
# Several values for one entry are separate records, joined by “and”; a condition that tells them apart may be missing. Equal entries are not always repeated. About 2,000 (36%) of roughly 5,500 compounds were called active. Another 18% or so got no clear call; they are omitted. The list shows a part of the results. A number with no mark means an inactive call. Rule as the data show it: active = normalized growth mostly below about 0.91 (no sharp cut-off); inconclusive = no clear call, values can overlap the other calls; inactive = mostly above about 0.92.
# Assay: chemical genetic growth profiling, strain panel (AID 1159580);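 also: tested at 20 µM; growth read once vehicle control cultures reached saturation at 30 °C; 1 = growth at the plate median or of vehicle wells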
# Settings: growth OD
structure (smiles),measurement,setting,value
NC(CO)C(=O)NNCc1ccc(O)c(O)c1O (configuration not stated),normalized growth,"S. cerevisiae deletion strains, locus YJR066W, strain TOR1, stronger effect = lower value",0.99
same,normalized growth,"S. cerevisiae deletion strains, locus YJR075W, strain HOC1, stronger effect = lower value",1.01 and 0.944
same,normalized growth,"S. cerevisiae deletion strains, locus YKL009W, strain mrt4, stronger effect = lower value",0.973
same,normalized growth,"S. cerevisiae deletion strains, locus YKL068W, stronger effect = lower value",1.01
same,normalized growth,"S. cerevisiae deletion strains, locus YKL085W, strain MDH1 (second series), stronger effect = lower value",1
same,normalized growth,"S. cerevisiae deletion strains, locus YKL085W, strain MDH1, stronger effect = lower value",1
same,normalized growth,"S. cerevisiae deletion strains, locus YKL160W, strain elf1, stronger effect = lower value",1.02
same,normalized growth,"S. cerevisiae deletion strains, locus YKR001C, strain vps1, stronger effect = lower value",0.986
same,normalized growth,"S. cerevisiae deletion strains, locus YKR026C, strain gcn3, stronger effect = lower value",0.991
same,normalized growth,"S. cerevisiae deletion strains, locus YKR091W, strain srl3, stronger effect = lower value",0.993
same,normalized growth,"S. cerevisiae deletion strains, locus YLL001W, strain dnm1, stronger effect = lower value",1.03
same,normalized growth,"S. cerevisiae deletion strains, locus YLL026W, stronger effect = lower value",1.02
same,normalized growth,"S. cerevisiae deletion strains, locus YLL041C, strain sdh2, stronger effect = lower value",1
same,normalized growth,"S. cerevisiae deletion strains, locus YLR027C, strain aat2, stronger effect = lower value",1.01
same,normalized growth,"S. cerevisiae deletion strains, locus YLR039C, strain RIC1, stronger effect = lower value",1.01
same,normalized growth,"S. cerevisiae deletion strains, locus YLR058C, strain SHM2, stronger effect = lower value",1.01
same,normalized growth,"S. cerevisiae deletion strains, locus YLR102C, strain apc9, stronger effect = lower value",0.983
same,normalized growth,"S. cerevisiae deletion strains, locus YLR113W, strain HOG1, stronger effect = lower value",1.1
same,normalized growth,"S. cerevisiae deletion strains, locus YLR221C, strain rsa3, stronger effect = lower value",0.951
same,normalized growth,"S. cerevisiae deletion strains, locus YLR258W, strain gsy2, stronger effect = lower value",0.974
same,normalized growth,"S. cerevisiae deletion strains, locus YLR262C, strain YPT6 (second series), stronger effect = lower value",0.915
same,normalized growth,"S. cerevisiae deletion strains, locus YLR262C, strain YPT6, stronger effect = lower value",1.04
same,normalized growth,"S. cerevisiae deletion strains, locus YLR268W, strain sec22, stronger effect = lower value",0.984
same,normalized growth,"S. cerevisiae deletion strains, locus YLR320W, strain mms22, stronger effect = lower value",0.987
same,normalized growth,"S. cerevisiae deletion strains, locus YLR330W, strain CHS5, stronger effect = lower value",1.01
same,normalized growth,"S. cerevisiae deletion strains, locus YLR342W, strain FKS1 (second series), stronger effect = lower value",1.06
same,normalized growth,"S. cerevisiae deletion strains, locus YLR342W, strain FKS1, stronger effect = lower value",1.01
same,normalized growth,"S. cerevisiae deletion strains, locus YLR357W, strain rsc2, stronger effect = lower value",0.911
same,normalized growth,"S. cerevisiae deletion strains, locus YLR370C, strain arc18, stronger effect = lower value",0.995
same,normalized growth,"S. cerevisiae deletion strains, locus YLR371W, strain rom2, stronger effect = lower value",0.991
same,normalized growth,"S. cerevisiae deletion strains, locus YLR384C, strain iki3, stronger effect = lower value",1
same,normalized growth,"S. cerevisiae deletion strains, locus YLR418C, strain cdc73, stronger effect = lower value",0.98
same,normalized growth,"S. cerevisiae deletion strains, locus YML016C, strain PPZ1, stronger effect = lower value",1.01
same,normalized growth,"S. cerevisiae deletion strains, locus YML032C, strain rad52, stronger effect = lower value",0.993
same,normalized growth,"S. cerevisiae deletion strains, locus YML120C, strain ndi1, stronger effect = lower value",1.01
same,normalized growth,"S. cerevisiae deletion strains, locus YML124C, strain tub3, stronger effect = lower value",0.996
same,normalized growth,"S. cerevisiae deletion strains, locus YMR058W, strain fet3, stronger effect = lower value",0.688 (active)
same,normalized growth,"S. cerevisiae deletion strains, locus YMR078C, strain ctf18, stronger effect = lower value",0.992
same,normalized growth,"S. cerevisiae deletion strains, locus YMR125W, strain sto1, stronger effect = lower value",1.01
same,normalized growth,"S. cerevisiae deletion strains, locus YMR129W, stronger effect = lower value",0.992
same,normalized growth,"S. cerevisiae deletion strains, locus YMR205C, strain PFK2, stronger effect = lower value",1.07
same,normalized growth,"S. cerevisiae deletion strains, locus YMR223W, strain ubp8, stronger effect = lower value",1.01
same,normalized growth,"S. cerevisiae deletion strains, locus YMR231W, strain pep5, stronger effect = lower value",0.991
same,normalized growth,"S. cerevisiae deletion strains, locus YMR307W, strain GAS1, stronger effect = lower value",1 and 0.976
same,normalized growth,"S. cerevisiae deletion strains, locus YNL067W, strain RPL9B, stronger effect = lower value",0.984
same,normalized growth,"S. cerevisiae deletion strains, locus YNL071W, strain lat1, stronger effect = lower value",1.01
same,normalized growth,"S. cerevisiae deletion strains, locus YNL153C, strain GIM3, stronger effect = lower value",1
same,normalized growth,"S. cerevisiae deletion strains, locus YNL175C, strain NOP13, stronger effect = lower value",0.988
same,normalized growth,"S. cerevisiae deletion strains, locus YNL183C, strain NPR1, stronger effect = lower value",0.99
same,normalized growth,"S. cerevisiae deletion strains, locus YNL197C, strain WHI3, stronger effect = lower value",0.935
same,normalized growth,"S. cerevisiae deletion strains, locus YNL209W, strain ssb2, stronger effect = lower value",0.9 (active)
same,normalized growth,"S. cerevisiae deletion strains, locus YNL224C, strain SQS1, stronger effect = lower value",1.01
same,normalized growth,"S. cerevisiae deletion strains, locus YNL233W, strain BNI4, stronger effect = lower value",0.998
same,normalized growth,"S. cerevisiae deletion strains, locus YNL248C, strain rpa49, stronger effect = lower value",0.946
same,normalized growth,"S. cerevisiae deletion strains, locus YNL250W, strain rad50, stronger effect = lower value",0.983
same,normalized growth,"S. cerevisiae deletion strains, locus YNL271C, strain bni1, stronger effect = lower value",1
same,normalized growth,"S. cerevisiae deletion strains, locus YNL298W, strain CLA4, stronger effect = lower value",0.988
same,normalized growth,"S. cerevisiae deletion strains, locus YNL307C, strain MCK1, stronger effect = lower value",0.982
same,normalized growth,"S. cerevisiae deletion strains, locus YNL322C, strain KRE1 (second series), stronger effect = lower value",0.999
same,normalized growth,"S. cerevisiae deletion strains, locus YNR049C, strain mso1, stronger effect = lower value",0.99
same,normalized growth,"S. cerevisiae deletion strains, locus YNR052C, strain pop2, stronger effect = lower value",1.01
same,normalized growth,"S. cerevisiae deletion strains, locus YOL012C, strain htz1",0.788
same,normalized growth,"S. cerevisiae deletion strains, locus YOL147C, strain pex11, stronger effect = lower value",0.98
same,normalized growth,"S. cerevisiae deletion strains, locus YOR001W, strain rrp6, stronger effect = lower value",1.03
same,normalized growth,"S. cerevisiae deletion strains, locus YOR061W, strain CKA2, stronger effect = lower value",1.01
same,normalized growth,"S. cerevisiae deletion strains, locus YOR069W, strain VPS5, stronger effect = lower value",1
same,normalized growth,"S. cerevisiae deletion strains, locus YOR070C, strain gyp1, stronger effect = lower value",0.972
same,normalized growth,"S. cerevisiae deletion strains, locus YOR080W, strain dia2, stronger effect = lower value",1.01
same,normalized growth,"S. cerevisiae deletion strains, locus YOR083W, strain WHI5 (second series), stronger effect = lower value",0.978
same,normalized growth,"S. cerevisiae deletion strains, locus YOR083W, strain WHI5, stronger effect = lower value",0.986
same,normalized growth,"S. cerevisiae deletion strains, locus YOR106W, strain vam3, stronger effect = lower value",0.948
same,normalized growth,"S. cerevisiae deletion strains, locus YOR136W, strain idh2, stronger effect = lower value",0.97
same,normalized growth,"S. cerevisiae deletion strains, locus YOR144C, strain elg1, stronger effect = lower value",0.987
same,normalized growth,"S. cerevisiae deletion strains, locus YOR184W, strain ser1, stronger effect = lower value",0.993
same,normalized growth,"S. cerevisiae deletion strains, locus YOR231W, strain MKK1, stronger effect = lower value",1.07
same,normalized growth,"S. cerevisiae deletion strains, locus YOR265W, strain rbl2, stronger effect = lower value",0.996
same,normalized growth,"S. cerevisiae deletion strains, locus YOR270C, strain vph1, stronger effect = lower value",0.996
same,normalized growth,"S. cerevisiae deletion strains, locus YOR290C, strain snf2, stronger effect = lower value",0.957
same,normalized growth,"S. cerevisiae deletion strains, locus YOR316C, strain cot1, stronger effect = lower value",0.991
same,normalized growth,"S. cerevisiae deletion strains, locus YPL051W, strain arl3, stronger effect = lower value",0.973
same,normalized growth,"S. cerevisiae deletion strains, locus YPL055C, strain LGE1, stronger effect = lower value",1.01 and 0.959
same,normalized growth,"S. cerevisiae deletion strains, locus YPL078C, strain atp4, stronger effect = lower value",1.02
same,normalized growth,"S. cerevisiae deletion strains, locus YPL106C, strain sse1, stronger effect = lower value",0.936
same,normalized growth,"S. cerevisiae deletion strains, locus YPL240C, strain hsp82, stronger effect = lower value",0.991
same,normalized growth,"S. cerevisiae deletion strains, locus YPL241C, strain CIN2, stronger effect = lower value",1.01
same,normalized growth,"S. cerevisiae deletion strains, locus YPL256C, strain CLN2, stronger effect = lower value",1.09
same,normalized growth,"S. cerevisiae deletion strains, locus YPR119W, strain clb2, stronger effect = lower value",0.999
same,normalized growth,"S. cerevisiae deletion strains, locus YPR141C, strain kar3, stronger effect = lower value",0.987
same,normalized growth,"S. cerevisiae deletion strains, locus YPR163C, strain tif3, stronger effect = lower value",0.991
same,normalized growth,"S. cerevisiae deletion strains, locus YPR167C, strain met16, stronger effect = lower value",0.994
same,normalized growth,"S. cerevisiae deletion strains, strain wtn01, stronger effect = lower value",1.02
same,normalized growth,"S. cerevisiae strains, strain wild type, stronger effect = lower value",1
